Compound activity (PubChem)
14-3-3g Raf = 14-3-3 gamma protein interaction modulation. FP, 14-3-3gamma / TMR-pS259-Raf peptide binding. inhibition, % at 40 µM. actives 0.19% (n = 160,000); in the data active = inhibition above about 30%;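 note: 0% = protein plus tracer without compound and 100% = blank with tracer alone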
* marks the source's active call; other numbers are inactive results. Only a selection was taken, and hits are over-represented in it overall.

How did O=[N+]([O-])c1ccc(N2CCCC2)c2nonc12 do in these assays?
14-3-3g Raf: 199.7*

How did COc1ccccc1NC(=O)c1cccc(S(=O)(=O)N2CCCCC2)c1 do in these assays?
14-3-3g Raf: -8.1

How did O=[N+]([O-])c1ccc(Cl)c2nonc12 do in these assays?
14-3-3g Raf: -36.8

Results for Cc1nnc(NC(=O)c2c(O)c3ccccc3n(Cc3ccccc3)c2=O)s1 ?
14-3-3g Raf: -2.1

Results for O=[N+]([O-])c1ccc(N2CCCC2)c2ccccc12 ?
14-3-3g Raf: -4.5
